# According to PubChem BioAssay:
# Values without a mark were called inactive. For some of these results: Results with a measured potency or affinity are listed apart. The source made the active and inactive calls. Unless noted, no rule for the calls is given here.
# Assays:
# [1] = antimalarial activity against Dd2 strain (AID 2302;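 active = growth inhibition above 50% at the single 2 µM test dose, taken to imply half-maximal potency below 2 µM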;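 also: 0% = DMSO untreated growth and 100% = chloroquine plus artemisinin killed control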); conditions: P. falciparum Dd2 in RBCs, LDH growth readout, 72 h; at 2 µM; stronger effect = higher value
# [2] = human hepatoma cell viability loss – ATP luminescence, cytotoxicity control for P. falciparum antimalarial project, primary screen (AID 2303;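 active = inhibition above 50%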;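 also: 0% = DMSO wells and 100% = digitonin-killed cells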); conditions: HepG2 viability, 24-48 h, at 10 µM, stronger effect = higher value
# [3] = target: L-lactate dehydrogenase (Plasmodium falciparum (isolate CDC / Honduras)) (UniProt Q27743); assay: PfLDH activity inhibition – cell lysate, 3D7 strain, counter-screen for P. falciparum growth inhibition project (AID 2304);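 also: 0% = vehicle and 100% = reference inhibitor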; conditions: P. falciparum 3D7 crude extract, LDH APAD/NBT absorbance; at 2 µM; stronger effect = higher value
# Sequence of L-lactate dehydrogenase (Plasmodium falciparum (isolate CDC / Honduras)) (Q27743 whole entry, looked up): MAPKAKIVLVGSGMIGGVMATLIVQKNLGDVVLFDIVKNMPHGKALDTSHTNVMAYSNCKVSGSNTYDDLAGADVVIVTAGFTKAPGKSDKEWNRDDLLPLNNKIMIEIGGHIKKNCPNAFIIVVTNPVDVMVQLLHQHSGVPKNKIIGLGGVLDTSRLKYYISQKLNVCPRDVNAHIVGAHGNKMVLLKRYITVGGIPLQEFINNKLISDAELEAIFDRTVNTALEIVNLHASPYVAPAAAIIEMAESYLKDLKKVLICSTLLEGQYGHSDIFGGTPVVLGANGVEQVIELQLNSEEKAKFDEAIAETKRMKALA
# [4] = inhibition of 3D7 malaria parasite growth – strain 3D7 (AID 2306);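 also: 0% = DMSO wells and 100% = chloroquine plus artemisinin control wells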; conditions: P. falciparum 3D7 erythrocytic growth, LDH absorbance, 72 h; at 2 µM; stronger effect = higher value
# [5] = target: Calcium-dependent protein kinase 1 (Plasmodium falciparum (isolate 3D7)) (UniProt P62344); assay: PfCDPK1 kinase inhibitors, biochemical, TCAMS library (AID 1159585; cut-off not given, nearly all actives have IC50 up to about 0.98 µM;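 also: inhibitors leave more ATP so luminescence rises with inhibition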); conditions: recombinant PfCDPK1, Kinase-Glo ATP depletion luminescence
# Sequence of Calcium-dependent protein kinase 1 (Plasmodium falciparum (isolate 3D7)) (P62344 whole entry, looked up): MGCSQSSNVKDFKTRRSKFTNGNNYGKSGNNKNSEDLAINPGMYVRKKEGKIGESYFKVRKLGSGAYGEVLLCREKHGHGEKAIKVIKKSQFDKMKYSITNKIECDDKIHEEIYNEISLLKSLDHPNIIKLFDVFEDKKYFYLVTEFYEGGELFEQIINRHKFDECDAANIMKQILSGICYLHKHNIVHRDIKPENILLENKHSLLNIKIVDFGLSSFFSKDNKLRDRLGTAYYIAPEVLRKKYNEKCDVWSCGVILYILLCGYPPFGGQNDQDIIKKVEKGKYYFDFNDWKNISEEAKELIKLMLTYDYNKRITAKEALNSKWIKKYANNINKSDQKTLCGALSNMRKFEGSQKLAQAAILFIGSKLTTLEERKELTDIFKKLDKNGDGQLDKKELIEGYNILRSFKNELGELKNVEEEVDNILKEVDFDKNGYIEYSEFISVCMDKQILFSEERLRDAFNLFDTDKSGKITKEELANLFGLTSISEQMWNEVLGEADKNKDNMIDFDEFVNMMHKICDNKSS
# [6] = target: Plasmodium falciparum protein kinase 6 (PK6, PF3D7_1337100) (UniProt Q8IDW1); assay: PfPK6 kinase inhibitors, biochemical, TCAMS library (AID 1159586); conditions: recombinant PfPK6, Kinase-Glo ATP depletion luminescence
# Sequence of Plasmodium falciparum protein kinase 6 (PK6, PF3D7_1337100) (Q8IDW1 1-305): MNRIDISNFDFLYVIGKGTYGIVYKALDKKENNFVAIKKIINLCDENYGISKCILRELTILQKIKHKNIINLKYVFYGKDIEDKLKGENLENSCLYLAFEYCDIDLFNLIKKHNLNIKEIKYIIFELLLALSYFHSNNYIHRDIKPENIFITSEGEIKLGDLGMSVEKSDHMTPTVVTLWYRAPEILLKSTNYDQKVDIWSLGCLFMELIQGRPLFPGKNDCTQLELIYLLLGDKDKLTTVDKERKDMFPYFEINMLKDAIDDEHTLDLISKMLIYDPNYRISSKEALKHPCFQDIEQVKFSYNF
# [7] = target: Protein kinase 7 (PK7), Plasmodium falciparum 3D7 (PF3D7_0213400) (UniProt Q7YTF7); assay: inhibition of Plasmodium PK7 catalytic activity – biochemical, TCAMS antimalarial set, Kinase-Glo luminescence (AID 1159587); conditions: recombinant PfPK7, Kinase-Glo ATP depletion luminescence
# Sequence of Protein kinase 7 (PK7), Plasmodium falciparum 3D7 (PF3D7_0213400) (Q7YTF7 1-343): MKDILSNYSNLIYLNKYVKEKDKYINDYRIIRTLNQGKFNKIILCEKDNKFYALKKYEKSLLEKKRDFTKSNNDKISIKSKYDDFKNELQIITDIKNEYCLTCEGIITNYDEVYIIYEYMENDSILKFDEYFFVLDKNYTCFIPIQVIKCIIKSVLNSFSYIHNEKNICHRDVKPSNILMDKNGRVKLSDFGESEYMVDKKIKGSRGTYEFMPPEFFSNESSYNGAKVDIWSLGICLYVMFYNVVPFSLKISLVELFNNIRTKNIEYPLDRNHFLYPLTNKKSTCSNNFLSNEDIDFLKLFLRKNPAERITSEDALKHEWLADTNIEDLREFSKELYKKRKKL
# [8] = target: Calcium-dependent protein kinase 4 (Plasmodium falciparum (isolate 3D7)) (UniProt Q8IBS5); assay: PfCDPK4 kinase inhibitors, biochemical, TCAMS library (AID 1159588; cut-off not given, nearly all actives have IC50 up to about 0.91 µM); conditions: recombinant PfCDPK4, Kinase-Glo ATP depletion luminescence
# Sequence of Calcium-dependent protein kinase 4 (Plasmodium falciparum (isolate 3D7)) (Q8IBS5 whole entry, looked up): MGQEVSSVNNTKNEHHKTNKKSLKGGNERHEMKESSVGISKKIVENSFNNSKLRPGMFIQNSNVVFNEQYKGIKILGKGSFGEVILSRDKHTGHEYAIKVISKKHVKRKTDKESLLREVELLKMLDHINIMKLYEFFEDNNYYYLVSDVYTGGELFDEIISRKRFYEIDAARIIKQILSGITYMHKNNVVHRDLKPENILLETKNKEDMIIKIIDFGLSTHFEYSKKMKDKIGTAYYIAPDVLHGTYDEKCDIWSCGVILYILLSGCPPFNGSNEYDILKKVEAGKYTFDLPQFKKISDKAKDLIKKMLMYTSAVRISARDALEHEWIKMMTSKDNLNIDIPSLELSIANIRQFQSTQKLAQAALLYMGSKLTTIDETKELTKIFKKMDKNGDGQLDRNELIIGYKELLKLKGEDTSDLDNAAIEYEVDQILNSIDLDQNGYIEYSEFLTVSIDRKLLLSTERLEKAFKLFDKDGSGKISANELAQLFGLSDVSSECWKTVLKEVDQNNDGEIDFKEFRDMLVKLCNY
Compound,growth inhibition [1],inhibition [2],inhibition [3] [%],growth inhibition [4],outcome [5],outcome [6],outcome [7],outcome [8]
Cc1cccc2[nH]c(-c3cccc(-c4ccc(CNCCCN5CCCC5=O)cc4)c3)nc12,38%,5%,2,101% (active),inactive,inactive,inactive,inactive
O=C(NC(c1ccccc1)c1ccccc1)C(c1cc2ccccc2o1)N1CCN(C(c2ccccc2)c2ccccc2)CC1 (stereo not given),78% (active),-1%,-1,95% (active),inactive,inactive,inactive,inactive
CCN(CC)CCOc1cc2c(cc1Br)-c1cc(Br)c(OCCN(CC)CC)cc1C2=NO,98% (active),99% (active),-3,100% (active),inactive,inactive,inactive,inactive
OC(c1cc(C(F)(F)F)nc2c(F)cccc12)C1CCCCN1 (stereo not given),74% (active),-4%,-2,98% (active),inactive,inactive,inactive,inactive
Cc1cc(NCCC(=O)Nc2ccccc2)nc(NCCOc2ccccc2)n1,9%,5%,0,100% (active),inactive,inactive,inactive,inactive
c1cc(Nc2nc(-c3ccc(-c4csc(Nc5ccncc5)n4)cc3)cs2)ccn1,99% (active),91% (active),-4,100% (active),inactive,inactive,inactive,inactive
CCCN1CCC(NCc2cn(C)nc2-c2ccc(Oc3ccccc3)cc2)CC1,44%,34%,-3,88% (active),inactive,inactive,inactive,inactive
CCCCN1CCN(c2cc(NS(=O)(=O)c3cccc(C(=O)Nc4ccc(C(F)(F)F)cc4)c3)ccc2OC)CC1,7%,6%,4,99% (active),inactive,inactive,inactive,inactive
O=C(Nc1ccc(C(F)(F)F)cc1)NC1CCN(c2ccnc3ccccc23)C1 (stereo not given),89% (active),13%,0,102% (active),inactive,inactive,inactive,inactive
Clc1ccc2c(Cl)c(CNCCCNc3nc4ccccc4[nH]3)[nH]c2c1,7%,38%,-1,101% (active),inactive,inactive,inactive,inactive
CCN(CC)CCN(Cc1ccc(-c2ccc(C(F)(F)F)cc2)cc1)C(=O)Cn1c(CCc2cc(F)ccc2F)nc(=O)c2ccccc21,52% (active),42%,4,98% (active),inactive,inactive,inactive,inactive
Cc1ccc(NC(=O)c2c(C)noc2-c2snnc2C)cc1,71% (active),1%,3,92% (active),inactive,inactive,inactive,inactive
CN(C)CCOc1ccc(-c2cc(-c3ccncc3)c(-c3ccc(Cl)c(O)c3)[nH]2)cc1,100% (active),25%,-2,98% (active),inactive,inactive,inactive,inactive
CC(C)NCc1ccc(-c2ccc(CN3CCCC(c4ccccc4)C3)cc2)c(C(=O)NCC2CCCCC2)c1 (stereo not given),53% (active),79% (active),-3,97% (active),inactive,inactive,inactive,inactive
CN1CCN(Cc2ccc(OCc3cccc(COc4ccc(CN5CCN(C)CC5)cc4I)c3)c(I)c2)CC1,69% (active),93% (active),0,92% (active),inactive,inactive,inactive,inactive
CCNc1cc(C)nc(Nc2ccc(NC(=O)c3ccc(OC)c(OC)c3)cc2)n1,65% (active),19%,0,101% (active),inactive,inactive,inactive,inactive
CC(C)CCN(Cc1cncn1Cc1cccc(C(F)(F)F)c1)C(=O)c1cncc(-c2ccccc2)c1,4%,15%,-3,100% (active),inactive,inactive,inactive,inactive
CCOc1c(CNCCCNc2cc(=O)c3ccccc3[nH]2)cc(Br)cc1OC,18%,10%,-9,80% (active),inactive,inactive,inactive,inactive
Cn1ccnc1CNC(=O)c1ccc(-c2ccc(-c3nc4ccc(C(F)(F)F)cc4[nH]3)s2)cc1,43%,40%,3,101% (active),inactive,inactive,inactive,inactive
Cc1cc(NCC(c2ccccc2)c2ccccc2)nc(NCc2ccc(C(F)(F)F)cc2)n1,79% (active),29%,2,102% (active),inactive,inactive,inactive,inactive
